AI-2 QS mod = modulates the Vibrio harveyi AI-2 quorum sensing system; activity change, % at 7.5 µM; Vibrio harveyi JMH597 AI-2 luminescence/OD600 ratio, 9 h; stronger effect = lower value; strain lacks LuxN and CqsS sensors; 0 = neutral-control median; hit rate 0.4% among 300,000; in the data active = activity change below about -75%, passing the limit was not always enough; inconclusive = no clear call, values can overlap the other calls;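 also: luminescence divided by OD600 gain over 9 h not by final OD600 alone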
HIF activator = HIF pathway transcriptional activation; activation, % at 7.5 µM (by protocol); hit rate 0.32% among 300,000; AID 1910; U2OS HRE-luciferase reporter, luminescence; normalized: DMSO 0%, desferrioxamine 100%;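 active = mean activation of at least 10% of the iron chelator positive control signal, with at least half of replicates also reaching 10%; inconclusive = mean and replicate majority disagree about reaching 10%; inactive = mean and most replicates under 10%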
SUMO Mot1 rescue = blocks SUMOylation pathway, rescuing yeast Mot1-301 growth | S. cerevisiae Mot1-301 growth rescue, ATP luminescence, 38.5C; percent above DMSO median, 100 means doubled | growth rescue, % at 18.8 µM | hit rate 1% among 320,000 | AID 2716;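 active = every valid replicate shows activation above 250% relative to neutral control wells; inactive = the rest, any valid replicate at or below 250%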
ALR inh = inhibitors of human sulfhydryl oxidase ALR; inhibition, % (test concentration not listed); hit rate 3.8% among 290,000; P55789; purified ALR, DTT oxidation, H2O2 HRP-luminol luminescence;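 active = mean replicate inhibition above about 79%, with every replicate also reaching it, limit read from the data; inconclusive = only one of the two criteria met; inactive = mean below limit and not every replicate reaching it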
Target sequence (P55789 whole entry, looked up): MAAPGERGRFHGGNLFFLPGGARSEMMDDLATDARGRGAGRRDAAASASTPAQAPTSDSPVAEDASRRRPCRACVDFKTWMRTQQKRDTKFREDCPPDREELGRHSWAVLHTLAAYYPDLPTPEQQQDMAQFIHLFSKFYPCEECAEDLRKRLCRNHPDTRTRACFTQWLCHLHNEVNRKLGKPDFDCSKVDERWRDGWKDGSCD
Of the large screens only hits and unclear results are named; the others gave an inactive call. Most compounds without a hit are left out; they make up all but 4.8% or so of the library.

Cc1ccc(NC(=O)COC(=O)CCC(=O)c2cccs2)cc1	none
CCCCCCn1nc(C(=O)Nc2nc3c(s2)CCCC3)c2ccccc2c1=O	HIF activator 10
Oc1cccc(/C=N/n2c(C3CCCCC3)n[nH]c2=S)c1	none
COC(=O)/C(=N/Nc1ccccc1C)N1CCCc2ccccc21	ALR inh 98
COc1ccc(S(=O)(=O)N2CCOc3ccccc32)cc1	none (no result: ALR inh)
Cc1cc(C)c(OCC(=O)OCC(=O)N2CCCc3ccccc32)c(C)c1	none
CCn1c(SCC(=O)N2CCOCC2)nnc1C(C)NC(=O)c1ccccc1 (configuration not stated)	none
CCOc1cccc(-c2c(C(=O)N/N=C(\C)c3ccccn3)nnn2-c2nonc2N)c1	HIF activator 16
CC1Cc2nc(SCC(=O)Nc3ccc4c(c3)OCO4)n(Cc3ccccc3)c(=O)c2S1 (configuration not stated)	none
CCc1nnc(NC(=O)CSc2sc3c(O)cc(=O)[nH]c3c2C#N)s1	ALR inh 98
CCOc1cc(/C=N/O)ccc1OCc1ccc(C)cc1	ALR inh 98
COCCn1c(SCC(=O)NC2CCCC2)nnc1C(C)C	none
CN1CCc2[nH]c3ccc(C(=O)NN)cc3c2C1	ALR inh 98
CCc1cc(S(=O)(=O)N2CCN(C(=O)c3ccco3)CC2)ccc1OC	none
COc1cc(/C=C2\SC(=S)N(CC(=O)O)C2=O)ccc1OC(=O)c1ccco1	ALR inh 99
N#C/C(=C/c1ccncc1)c1nc2ccccc2s1	none
Cc1onc(-c2ccccc2)c1NC(=O)N(Cc1ccccc1)C(C)C	HIF activator 55 (no result: ALR inh)
Cc1ccc2[nH]c(-c3ccccc3)cc(=O)c2c1	none
CC1(C)CC(=O)C2=C(C1)Nc1cc3c(cc1C2c1ccc2c(c1)OCO2)OCO3 (configuration not stated)	none
Nc1nc(-c2ccc3c(c2)OCCO3)cs1	ALR inh 99 (no result: SUMO Mot1 rescue)
OC1CCN(Cc2cccc(Oc3ccccc3)c2)CC1	ALR inh 97.8
CCC(=O)Nc1ccc(Br)cn1	none
O=S(=O)(c1ccccc1)N1CCN=C1SCc1cccnc1	ALR inh 100
COc1ccc(CN(C)C(=O)c2cccc(NS(=O)(=O)c3ccccc3)c2)cc1F	none
CCCCOc1ccc(-c2c(C#N)c(N)[nH]c(=S)c2C#N)cc1	ALR inh 88
O=C(O)c1ccc(N2C(=O)CC(SC(=Nc3ccccc3)Nc3ccccc3)C2=O)cc1 (configuration not stated)	none
COc1ccc([N+](=O)[O-])cc1NC1CCCCC1	ALR inh 98.8
CCOC(=O)/C(=N/Nc1ccc(OC)cc1)N1CCCc2ccccc21	none (no result: ALR inh)
O=C1COc2ccc(C(=O)COC(=O)c3ccccc3F)cc2N1	none (no result: AI-2 QS mod, HIF activator)
COc1cccc(/C=N/Nc2nccnc2Cl)c1O	AI-2 QS mod inconclusive, HIF activator 31 (no result: SUMO Mot1 rescue, ALR inh)
C=CCn1c(C(C)NC(=O)c2ccc(C)cc2)n[nH]c1=S (configuration not stated)	ALR inh 95
CCCC(C(=O)O)n1c(O)c(C=C2N=c3ccccc3=N2)sc1=S (configuration not stated)	ALR inh 89
CC1CCCN(C(=O)N2c3ccccc3Sc3ccccc32)C1 (configuration not stated)	none
O=C(NCSc1ccncn1)c1ccccc1	ALR inh 98.7
COC(=O)c1ccc(N2C(=O)CC(N(C)CCc3ccc(OC)c(OC)c3)C2=O)cc1 (configuration not stated)	SUMO Mot1 rescue 303
Cc1oc(-c2ccc(Cl)cc2)nc1CS(=O)CC(=O)NCCCN(C)C1CCCCC1 (configuration not stated)	ALR inh 99
Cc1noc(NS(=O)(=O)c2ccc(N/C=C/C(=O)c3ccc(F)cc3)cc2)c1C	none
Oc1ccccc1C=NC1=NN(c2cccc(C(F)(F)F)c2)CC1	ALR inh 78
CCOc1cc(/C=N/O)ccc1OS(=O)(=O)c1ccc(C)cc1	none
CC(C)(C)C(CN1CCCC1)OC(=O)c1ccccc1 (configuration not stated)	none
COc1ccccc1N=Nc1ccc(O)c2ncccc12	HIF activator 11 (no result: ALR inh)
COc1ccc(NC(=O)CSc2nnc(Cc3ccccc3)c(=O)n2N)c(OC)c1	none
Cc1cccnc1NC(=O)C1CCN(S(=O)(=O)c2ccc3c(c2)CCC(=O)N3)CC1	ALR inh 90 (no result: HIF activator)
O=C1c2ccccc2C(=O)c2c1cccc2N1CCOCC1	none
COc1cccc(CNc2ccc3[nH]c(=O)[nH]c3c2)c1OCc1ccc(F)cc1	ALR inh inconclusive
COc1ccc(OCc2nnc(SCC(=O)Nc3cccc(C(C)=O)c3)o2)cc1	ALR inh 99 (no result: AI-2 QS mod, HIF activator)
O=C(Cc1ccccc1)Nc1ccccc1C(=O)NCC1CCCO1 (configuration not stated)	none
CCOC(=O)N1CCN=C1SCc1ccc(C(F)(F)F)cc1	none
CCN(CC(=O)NC1CCS(=O)(=O)C1)c1ccc(S(=O)(=O)N(CC)CC)cc1[N+](=O)[O-] (configuration not stated)	none (no result: AI-2 QS mod, HIF activator, ALR inh)
Cc1[nH]nc(-c2ccc(O)cc2O)c1-c1ccc(Cl)cc1	ALR inh 81.8
CCCc1cc(=O)[nH]c2nnc(SCC(=O)Nc3cc(C)on3)n12	none (no result: ALR inh)
COc1cccc(-c2nc(CSCC(=O)NCC3CCCO3)c(C)o2)c1 (configuration not stated)	ALR inh 99
CC(=O)c1ccc(NC(=O)CSc2ccc(-c3sc(C)nc3C)nn2)cc1	ALR inh 99
COC(=O)NNC(=O)COc1cc(C)ccc1C	none
COc1cccc(/C=N/Nc2nc3ccccc3n3cnnc23)c1	HIF activator 360
Oc1ccccc1/C=N/Nc1nccnc1Cl	HIF activator 127 (no result: ALR inh)
Cc1nn(-c2ccccc2)c2nc(-c3ccco3)cc(C(=O)O)c12	ALR inh 97
O=C(CSc1nnc(CNC(=O)c2ccco2)o1)Nc1cccc(F)c1	none
Cc1ccc(-c2nc(COC(=O)C3=NN(c4ccccc4)C(=O)CC3)cs2)cc1	ALR inh 99 (no result: AI-2 QS mod, HIF activator)
COc1ccccc1NC(=O)CSc1c2c(nc3ccccc13)CCC2	ALR inh 99
CC(C)c1ccc(/C=C2\SC(=O)N(CC(=O)NC3C=CS(=O)(=O)C3)C2=O)cc1 (configuration not stated)	none
C(=N\N1CCOCC1)/c1cn(-c2ccccc2)nc1-c1ccccc1	none
Cc1c(C(=O)N2CCCC2)c(S(=O)(=O)Nc2ccccc2)c(C)n1C	none
CCCCCCN1CC(O)=C(c2nc3ccccc3[nH]2)C1=N	none
CN(C(=O)CN1C(=O)NC(c2ccccc2)(c2ccccc2)C1=O)C1CCS(=O)(=O)C1 (configuration not stated)	none (no result: AI-2 QS mod, HIF activator)
COc1cc(-c2cc(N)n(S(=O)(=O)c3ccccc3)n2)cc(OC)c1OC	none
Cc1ccc(-c2csc(N=C(N)N)n2)cc1	ALR inh 99
CCCOc1cccc(C2C(C(=O)c3cc4ccccc4o3)=C(O)C(=O)N2c2cc(C)on2)c1 (configuration not stated)	none
O=C(CCl)NCc1cc(-c2ccc(Cl)cc2)no1	ALR inh 97
